For some assays here: Potency and affinity values are given separately. Calls of active or inactive are those of the source. Unless noted, the rule behind the calls is not given here.
What was measured:
[1] = antimalarial activity against Dd2 strain (AID 2302;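 active = growth inhibition above 50% at the single 2 µM test dose, taken to imply half-maximal potency below 2 µM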;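 note: 0% = DMSO untreated growth and 100% = chloroquine plus artemisinin killed control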); conditions: P. falciparum Dd2 in RBCs, LDH growth readout, 72 h; at 2 µM; active compounds read high
[2] = HepG2 cytotoxicity, primary screen, cytotoxicity control for P. falciparum antimalarial project, cell-based, ATP luminescence (AID 2303;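 active = inhibition above 50%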;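 note: 0% = DMSO wells and 100% = digitonin-killed cells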); conditions: HepG2 viability, 24-48 h, at 10 µM, active compounds read high
[3] = target: L-lactate dehydrogenase (Plasmodium falciparum (isolate CDC / Honduras)) (UniProt Q27743); assay: PfLDH activity inhibition – cell lysate, 3D7 strain, counter-screen for P. falciparum growth inhibition project (AID 2304);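 note: 0% = vehicle and 100% = reference inhibitor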; conditions: P. falciparum 3D7 crude extract, LDH APAD/NBT absorbance; at 2 µM; active compounds read high
[4] = inhibition of 3D7 malaria parasite growth – strain 3D7 (AID 2306);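 note: 0% = DMSO wells and 100% = chloroquine plus artemisinin control wells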; conditions: P. falciparum 3D7 erythrocytic growth, LDH absorbance, 72 h; at 2 µM; active compounds read high
[5] = target: Calcium-dependent protein kinase 1 (Plasmodium falciparum (isolate 3D7)) (UniProt P62344); assay: PfCDPK1 kinase inhibitors, biochemical, TCAMS library (AID 1159585; cut-off not given, nearly all actives have IC50 up to about 0.98 µM;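 note: inhibitors leave more ATP so luminescence rises with inhibition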); conditions: recombinant PfCDPK1, Kinase-Glo ATP depletion luminescence
[6] = target: Plasmodium falciparum protein kinase 6 (PK6, PF3D7_1337100) (UniProt Q8IDW1); assay: PfPK6 kinase inhibitors, biochemical, TCAMS library (AID 1159586); conditions: recombinant PfPK6, Kinase-Glo ATP depletion luminescence
[7] = target: Protein kinase 7 (PK7), Plasmodium falciparum 3D7 (PF3D7_0213400) (UniProt Q7YTF7); assay: inhibition of Plasmodium PK7 catalytic activity – biochemical, TCAMS antimalarial set, Kinase-Glo luminescence (AID 1159587); conditions: recombinant PfPK7, Kinase-Glo ATP depletion luminescence
[8] = target: Calcium-dependent protein kinase 4 (Plasmodium falciparum (isolate 3D7)) (UniProt Q8IBS5); assay: PfCDPK4 kinase inhibitors, biochemical, TCAMS library (AID 1159588; cut-off not given, nearly all actives have IC50 up to about 0.91 µM); conditions: recombinant PfCDPK4, Kinase-Glo ATP depletion luminescence
Calcium-dependent protein kinase 4 (Plasmodium falciparum (isolate 3D7)), sequence (Q8IBS5 whole entry, looked up): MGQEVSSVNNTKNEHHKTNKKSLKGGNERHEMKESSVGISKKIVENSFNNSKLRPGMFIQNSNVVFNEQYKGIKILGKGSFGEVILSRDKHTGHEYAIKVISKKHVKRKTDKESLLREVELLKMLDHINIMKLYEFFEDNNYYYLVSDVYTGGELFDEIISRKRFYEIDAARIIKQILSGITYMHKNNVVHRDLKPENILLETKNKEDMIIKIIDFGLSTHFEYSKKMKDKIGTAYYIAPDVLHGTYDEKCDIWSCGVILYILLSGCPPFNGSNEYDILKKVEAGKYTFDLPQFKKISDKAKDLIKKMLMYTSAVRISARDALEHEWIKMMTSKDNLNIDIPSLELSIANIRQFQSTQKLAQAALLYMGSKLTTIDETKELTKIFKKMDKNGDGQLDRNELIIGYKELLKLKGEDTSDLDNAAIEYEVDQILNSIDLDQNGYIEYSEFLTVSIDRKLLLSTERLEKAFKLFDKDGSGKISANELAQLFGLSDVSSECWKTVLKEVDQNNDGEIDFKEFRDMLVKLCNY

Plasmodium falciparum protein kinase 6 (PK6, PF3D7_1337100), sequence (Q8IDW1 1-305): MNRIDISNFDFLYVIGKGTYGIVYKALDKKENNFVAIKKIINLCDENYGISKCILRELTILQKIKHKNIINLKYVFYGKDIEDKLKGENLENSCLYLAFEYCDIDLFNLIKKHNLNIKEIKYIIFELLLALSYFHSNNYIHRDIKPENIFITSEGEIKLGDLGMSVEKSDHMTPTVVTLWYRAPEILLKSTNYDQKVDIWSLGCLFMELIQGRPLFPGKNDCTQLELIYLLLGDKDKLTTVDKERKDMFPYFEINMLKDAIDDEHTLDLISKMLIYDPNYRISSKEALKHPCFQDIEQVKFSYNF
Protein kinase 7 (PK7), Plasmodium falciparum 3D7 (PF3D7_0213400), sequence (Q7YTF7 1-343): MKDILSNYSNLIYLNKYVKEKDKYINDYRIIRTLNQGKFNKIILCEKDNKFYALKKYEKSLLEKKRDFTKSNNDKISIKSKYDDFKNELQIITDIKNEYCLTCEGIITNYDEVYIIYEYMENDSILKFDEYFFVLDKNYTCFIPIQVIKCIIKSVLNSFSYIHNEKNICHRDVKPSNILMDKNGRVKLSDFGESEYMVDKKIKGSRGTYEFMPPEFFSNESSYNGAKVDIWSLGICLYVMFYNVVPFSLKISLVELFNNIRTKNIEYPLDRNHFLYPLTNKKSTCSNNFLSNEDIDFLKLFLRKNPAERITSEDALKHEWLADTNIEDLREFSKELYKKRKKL
Calcium-dependent protein kinase 1 (Plasmodium falciparum (isolate 3D7)), sequence (P62344 whole entry, looked up): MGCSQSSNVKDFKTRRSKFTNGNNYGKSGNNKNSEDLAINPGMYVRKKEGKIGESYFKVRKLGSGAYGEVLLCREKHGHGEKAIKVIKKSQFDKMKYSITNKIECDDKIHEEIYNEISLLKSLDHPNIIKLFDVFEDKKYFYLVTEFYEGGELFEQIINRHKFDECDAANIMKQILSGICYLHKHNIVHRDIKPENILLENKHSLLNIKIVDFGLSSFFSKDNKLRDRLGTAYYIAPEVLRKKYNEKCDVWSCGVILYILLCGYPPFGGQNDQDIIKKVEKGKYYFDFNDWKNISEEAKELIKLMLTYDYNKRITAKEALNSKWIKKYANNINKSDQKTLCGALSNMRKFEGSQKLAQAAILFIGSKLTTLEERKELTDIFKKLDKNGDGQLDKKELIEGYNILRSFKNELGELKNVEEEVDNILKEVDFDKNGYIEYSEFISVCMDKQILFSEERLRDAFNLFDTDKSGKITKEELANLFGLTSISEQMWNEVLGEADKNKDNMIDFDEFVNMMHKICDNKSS
L-lactate dehydrogenase (Plasmodium falciparum (isolate CDC / Honduras)), sequence (Q27743 whole entry, looked up): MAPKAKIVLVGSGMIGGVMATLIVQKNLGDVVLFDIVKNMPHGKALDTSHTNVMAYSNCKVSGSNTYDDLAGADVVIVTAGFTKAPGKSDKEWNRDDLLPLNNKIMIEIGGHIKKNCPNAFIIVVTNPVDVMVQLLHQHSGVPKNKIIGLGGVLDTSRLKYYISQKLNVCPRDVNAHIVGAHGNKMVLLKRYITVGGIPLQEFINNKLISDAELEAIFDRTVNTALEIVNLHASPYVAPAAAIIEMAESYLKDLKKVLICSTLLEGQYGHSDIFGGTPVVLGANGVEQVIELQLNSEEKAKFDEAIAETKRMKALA

CN(C)CCCn1cncc1-c1ccc2ncnc(Nc3ccc(OCc4ccccc4)cc3)c2c1
inactive: inhibition [2] 37% | inhibition [3] 2% | outcome [5] | outcome [6] | outcome [7] | outcome [8]
active: growth inhibition [1] 101% | growth inhibition [4] 101%

O=C(Nc1ccccc1)Nc1cccc(-c2ccc(-c3nc4ccc(C(F)(F)F)cc4[nH]3)cc2)c1
inactive: growth inhibition [1] 37% | inhibition [2] 48% | inhibition [3] -3% | outcome [5] | outcome [6] | outcome [7] | outcome [8]
active: growth inhibition [4] 101%

NC1=NC2(CCCCC2)N(OCCCCCCc2ccccc2)C(N)=N1
inactive: inhibition [3] -2% | outcome [5] | outcome [6] | outcome [7] | outcome [8]
active: growth inhibition [1] 69% | inhibition [2] 73% | growth inhibition [4] 100%

CCOC(=O)c1ccc(NC(=O)N(Cc2ccc(-c3ccc(CN4CCNCC4)cc3)cc2)Cc2cccnc2)cc1
active: growth inhibition [4] 94%
inactive: growth inhibition [1] 34% | inhibition [2] 13% | inhibition [3] 2% | outcome [5] | outcome [6] | outcome [7] | outcome [8]

Fc1ccc(Nc2n[nH]c(CNC3CCN(Cc4ccc(Cl)c(Cl)c4)CC3)n2)cc1
inactive: growth inhibition [1] 36% | inhibition [2] 18% | inhibition [3] 5% | outcome [5] | outcome [6] | outcome [7] | outcome [8]
active: growth inhibition [4] 101%

COc1ccc(-c2ccc([N+](=O)[O-])cc2C(=O)NCC(C)Oc2ccc(C(F)(F)F)cc2)cc1 (stereo not given)
active: growth inhibition [1] 81% | growth inhibition [4] 102%
inactive: inhibition [2] 6% | inhibition [3] 5% | outcome [5] | outcome [6] | outcome [7] | outcome [8]

Cc1cc(NN=Cc2ccccc2[N+](=O)[O-])c2cccc(C)c2n1
inactive: inhibition [2] -6% | inhibition [3] 1% | outcome [5] | outcome [6] | outcome [7] | outcome [8]
active: growth inhibition [1] 100% | growth inhibition [4] 99%

CC(C)(C(=O)NCCC1CCN(CCCCCNC(=O)/C=C/c2ccc(Cl)c(Cl)c2)CC1)c1ccc(Cl)cc1
inactive: growth inhibition [1] 33% | inhibition [3] -2% | outcome [5] | outcome [6] | outcome [7] | outcome [8]
active: inhibition [2] 92% | growth inhibition [4] 89%

Cc1cccc2[nH]c(-c3cccc(-c4ccc(NC(=O)Nc5ccc(Cl)c(Cl)c5)cc4)c3)nc12
inactive: inhibition [3] 7% | outcome [5] | outcome [6] | outcome [7] | outcome [8]
active: growth inhibition [1] 83% | inhibition [2] 53% | growth inhibition [4] 102%

Cc1c(C(=O)Nc2cc(Sc3ccc(F)cc3)cc([N+](=O)[O-])c2)sc2ncn(Cc3cccc(F)c3)c(=O)c12
active: growth inhibition [1] 53% | growth inhibition [4] 100%
inactive: inhibition [2] -1% | inhibition [3] 5% | outcome [5] | outcome [6] | outcome [7] | outcome [8]

CN1CCCC(CN2CCN(Cc3ccc(-c4ccc(-c5nc6ccccc6[nH]5)s4)cc3)CC2)C1 (stereo not given)
inactive: inhibition [3] -8% | outcome [5] | outcome [6] | outcome [7] | outcome [8]
active: growth inhibition [1] 100% | inhibition [2] 57% | growth inhibition [4] 100%

Cc1c2ccncc2c(C)c2c1[nH]c1cc(Cc3ccccc3)c(O)cc12
inactive: inhibition [3] -4% | outcome [5] | outcome [6] | outcome [7] | outcome [8]
active: growth inhibition [1] 99% | inhibition [2] 99% | growth inhibition [4] 100%

Cc1cc(NC(=O)c2ccsc2)ccc1OC1CCN(Cc2ccc(F)cc2)CC1
inactive: growth inhibition [1] 47% | inhibition [2] 9% | inhibition [3] -2% | outcome [5] | outcome [6] | outcome [7] | outcome [8]
active: growth inhibition [4] 83%

COc1ccc2nccc([C@@H](O)CN3CCC(NC(=O)c4ccc(C5(C(F)(F)F)N=N5)cc4)CC3)c2c1
inactive: growth inhibition [1] 41% | inhibition [2] 8% | inhibition [3] -8% | outcome [5] | outcome [6] | outcome [7] | outcome [8]
active: growth inhibition [4] 97%

CCCC(=O)Nc1ccc(OCCCCN(CC(C)(C)C)c2ccc(C#N)c(C(F)(F)F)c2)cc1
active: growth inhibition [1] 69% | growth inhibition [4] 83%
inactive: inhibition [2] 9% | inhibition [3] -1% | outcome [5] | outcome [6] | outcome [7] | outcome [8]

Nc1c(Cl)cc(C(O)CNCCCCCOCCCc2ccc(O)c3ncccc23)cc1Cl (stereo not given)
active: inhibition [2] 65% | growth inhibition [4] 90%
inactive: growth inhibition [1] 12% | inhibition [3] -4% | outcome [5] | outcome [6] | outcome [7] | outcome [8]

CCOc1ccc2ccccc2c1CNCCCCCCNCc1c(OCC)ccc2ccccc12
active: growth inhibition [1] 89% | inhibition [2] 100% | growth inhibition [4] 100%
inactive: inhibition [3] -2% | outcome [5] | outcome [6] | outcome [7] | outcome [8]

c1ccc(CNc2nc(NCCc3cnc[nH]3)nc(N3CCCC4CCCCC43)n2)cc1 (stereo not given)
active: growth inhibition [1] 100% | growth inhibition [4] 98%
inactive: inhibition [2] -6% | inhibition [3] -3% | outcome [5] | outcome [6] | outcome [7] | outcome [8]

FC(F)(F)c1cccc(CCNc2nccc(NCc3ccccc3Cl)n2)c1
inactive: growth inhibition [1] 38% | inhibition [2] 31% | inhibition [3] 1% | outcome [5] | outcome [6] | outcome [7] | outcome [8]
active: growth inhibition [4] 89%

Cc1ccc(-c2nc3ccc(C(=O)NC4CCN(Cc5ccccc5)CC4)cc3[nH]2)cc1
inactive: inhibition [2] 20% | inhibition [3] -4% | outcome [5] | outcome [6] | outcome [7] | outcome [8]
active: growth inhibition [1] 53% | growth inhibition [4] 100%

CCOc1ccc2nc(C)cc(NN=Cc3ccncc3)c2c1
inactive: inhibition [2] 8% | inhibition [3] 0% | outcome [5] | outcome [6] | outcome [7] | outcome [8]
active: growth inhibition [1] 78% | growth inhibition [4] 99%

Cc1[nH]c(C)c(-c2ccc(Oc3ccc(OC(F)(F)F)cc3)cc2)c(=O)c1I
active: growth inhibition [1] 96% | growth inhibition [4] 95%
inactive: inhibition [2] 3% | inhibition [3] -3% | outcome [5] | outcome [6] | outcome [7] | outcome [8]

CC(C)c1cccc(OCC2CCN(c3ccc(C(=O)Nc4ccccc4)cn3)CC2)c1
inactive: inhibition [2] 9% | inhibition [3] 4% | outcome [5] | outcome [6] | outcome [7] | outcome [8]
active: growth inhibition [1] 90% | growth inhibition [4] 95%

COc1ccc(O)c(-c2sc(N=C(N)N)nc2-c2ccccc2)c1
active: growth inhibition [1] 96% | growth inhibition [4] 101%
inactive: inhibition [2] 2% | inhibition [3] -2% | outcome [5] | outcome [6] | outcome [7] | outcome [8]

CCc1ccc(C2CCN(CCCCNC(=O)c3ccc(-c4ccc(C#N)cc4)cc3)CC2)c(OCCO)c1
active: growth inhibition [1] 61% | growth inhibition [4] 94%
inactive: inhibition [2] 24% | inhibition [3] -4% | outcome [5] | outcome [6] | outcome [7] | outcome [8]

Cc1cccc2[nH]c(-c3cccc(-c4cccc(NC(=O)c5ccc(C(N)=O)cc5)c4)c3)nc12
active: growth inhibition [4] 101%
inactive: growth inhibition [1] 34% | inhibition [2] 25% | inhibition [3] 0% | outcome [5] | outcome [6] | outcome [7] | outcome [8]

COc1ccc(CNCc2ccc(-c3ccc(CNCCc4ccccc4)cn3)cc2)cn1
active: growth inhibition [4] 97%
inactive: growth inhibition [1] 44% | inhibition [2] 16% | inhibition [3] 1% | outcome [5] | outcome [6] | outcome [7] | outcome [8]

CC(NC(=O)c1ccc(O)c(-c2ccc(Cl)c(Cl)c2)c1)C(=O)NCCN1CCCCC1 (stereo not given)
active: growth inhibition [4] 97%
inactive: growth inhibition [1] 3% | inhibition [2] -2% | inhibition [3] 2% | outcome [5] | outcome [6] | outcome [7] | outcome [8]

O=S(=O)(c1c(Cl)cc(Cl)cc1Cl)N1CCCCC(c2ccc(F)c(F)c2)=N1
inactive: inhibition [2] 5% | inhibition [3] -1% | outcome [5] | outcome [6] | outcome [7] | outcome [8]
active: growth inhibition [1] 65% | growth inhibition [4] 87%

CS(=O)(=O)NCCCNCc1ccc(-c2ccc(-c3nc4ccc(F)cc4[nH]3)cc2)cc1
active: growth inhibition [1] 97% | growth inhibition [4] 100%
inactive: inhibition [2] 17% | inhibition [3] -1% | outcome [5] | outcome [6] | outcome [7] | outcome [8]

CC(C)CNC(=O)CN1C(=O)C(c2ccccc2)(c2ccccc2)N=C1N
active: growth inhibition [4] 94%
inactive: growth inhibition [1] 46% | inhibition [2] 15% | inhibition [3] -1% | outcome [5] | outcome [6] | outcome [7] | outcome [8]

Cc1noc(C)c1-c1cccc(CNCc2ccc(-c3cccc(-c4nc5ccc(F)cc5[nH]4)c3)cc2)c1
inactive: inhibition [2] 37% | inhibition [3] 4% | outcome [5] | outcome [6] | outcome [7] | outcome [8]
active: growth inhibition [1] 84% | growth inhibition [4] 102%

COc1ccc(-c2ccc(NC(=O)c3ccc(C#N)cc3)cc2)cc1CN1CCCC1
inactive: inhibition [2] 40% | inhibition [3] 5% | outcome [5] | outcome [6] | outcome [7] | outcome [8]
active: growth inhibition [1] 51% | growth inhibition [4] 95%

O=C(Nc1cc(C(F)(F)F)cc(C(F)(F)F)c1)Nc1ccc(Cl)c(Cl)c1
active: growth inhibition [1] 100% | inhibition [2] 58% | growth inhibition [4] 101%
inactive: inhibition [3] 0% | outcome [5] | outcome [6] | outcome [7] | outcome [8]

CC(C)c1ccc(NC(=O)c2ccc(CN3CCCN(CC4CCCCC4)CC3)cc2)cc1
active: inhibition [2] 50% | growth inhibition [4] 90%
inactive: growth inhibition [1] 34% | inhibition [3] 6% | outcome [5] | outcome [6] | outcome [7] | outcome [8]

C=CCNC(=O)C(C)c1ccc2cc(OC)ccc2c1 (stereo not given)
active: growth inhibition [1] 90% | growth inhibition [4] 92%
inactive: inhibition [2] 4% | inhibition [3] 1% | outcome [5] | outcome [6] | outcome [7] | outcome [8]

O=c1cc(NCCCNCc2cccc(OC(F)(F)F)c2)[nH]c2ccccc12
inactive: inhibition [2] -4% | inhibition [3] -1% | outcome [5] | outcome [6] | outcome [7] | outcome [8]
active: growth inhibition [1] 72% | growth inhibition [4] 97%

Oc1ccccc1CNCc1ccc(-c2cnc(N3CCCC(c4ccccc4)C3)nc2)cc1 (stereo not given)
inactive: inhibition [2] 6% | inhibition [3] -4% | outcome [5] | outcome [6] | outcome [7] | outcome [8]
active: growth inhibition [1] 84% | growth inhibition [4] 99%

CCc1cc2c(Sc3nc4ccccc4[nH]3)ncnc2s1
active: growth inhibition [1] 98% | growth inhibition [4] 97%
inactive: inhibition [2] 6% | inhibition [3] 2% | outcome [5] | outcome [6] | outcome [7] | outcome [8]

O=C(Cc1cccc(Cl)c1)Nc1cccc(-c2c[nH]c3nc(Nc4cccc(OCc5ccccc5)c4)ncc23)c1
inactive: inhibition [2] -1% | inhibition [3] -1% | outcome [5] | outcome [6] | outcome [7] | outcome [8]
active: growth inhibition [1] 56% | growth inhibition [4] 100%

— PubChem BioAssay
